Shown are actives, neighbours in structure and some others; about 4.3% of the full set was active somewhere.
SMARCA2 act = increases SMARCA2 function in MMTV reporter cells; MG213 cells, MMTV-luciferase reporter, dexamethasone, overnight; activation, % at 9.1 µM; actives 1% (n = 370,000); in the data active means activation above about 7.8%
MITF act = increases MITF-driven TRPM1 promoter luciferase signal | SK-MEL-5 TRPM1-promoter luciferase, 24 h; % of positive control, neutral wells = 0 | activation, % at 12.5 µM | actives 0.75% (n = 300,000);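 active means mean activation of at least 80% with every replicate also reaching 80%; inconclusive means mean reaches 80% but some replicate falls short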
AF4-AF9 inh = MLL-AF4/AF9 protein interaction inhibition. P42568. AlphaScreen, biotin-AF4 peptide binding to FLAG-AF9. inhibition, % at 10 µM. actives 0.47% (n = 350,000). AID 651704;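 active means every replicate reaching a set inhibition limit, whatever the replicate mean, cut at about 25% in these data; inconclusive means mean inhibition reaches that limit but some replicates miss it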
Target sequence (P42568 whole entry, looked up): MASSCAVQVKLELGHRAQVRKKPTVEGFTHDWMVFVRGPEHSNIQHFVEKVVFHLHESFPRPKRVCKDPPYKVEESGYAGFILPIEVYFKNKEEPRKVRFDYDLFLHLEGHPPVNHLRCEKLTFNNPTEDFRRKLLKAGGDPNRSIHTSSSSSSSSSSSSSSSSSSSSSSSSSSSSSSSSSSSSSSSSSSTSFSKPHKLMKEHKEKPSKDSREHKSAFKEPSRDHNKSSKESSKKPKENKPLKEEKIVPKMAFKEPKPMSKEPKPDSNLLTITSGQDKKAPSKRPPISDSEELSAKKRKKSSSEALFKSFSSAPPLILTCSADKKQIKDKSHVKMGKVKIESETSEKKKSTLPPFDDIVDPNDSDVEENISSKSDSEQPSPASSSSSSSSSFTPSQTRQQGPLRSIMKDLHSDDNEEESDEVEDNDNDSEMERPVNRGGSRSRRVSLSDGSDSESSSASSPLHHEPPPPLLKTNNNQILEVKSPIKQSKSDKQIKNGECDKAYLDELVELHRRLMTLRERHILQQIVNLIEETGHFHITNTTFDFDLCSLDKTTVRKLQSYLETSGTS
esBAF inh = blocks esBAF chromatin remodeling in mouse ES cells | Bmi1-luciferase knock-in reporter, 24 h; 100% = twice the neutral-well signal | reporter increase, % at 12.5 µM | actives 2% (n = 350,000); in the data active means activation above about 40%; inconclusive means no clear call, values can overlap the other calls;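 further: a rise in the Bmi1 reporter signal indicates esBAF inhibition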
Wnt act = Wnt/beta-catenin pathway activation; Wnt/beta-catenin reporter cell assay, activator, plate reader; activation, % at 9.35 µM; actives 1.2% (n = 300,000); AID 743398; in the data active means activation above about 30%, passing the limit was not always enough; inconclusive means no clear call, values can overlap the other calls
FGF22 binding = FGF22 (human) thermal shift binding; Q9HCT0; recombinant FGF22 thermal shift, SYPRO orange fluorescence; percent of sucrose octasulfate shift, DMSO zero; activity (Tm shift, normalised), % at 9.99 µM; actives 1.5% (n = 340,000); AID 651658;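 active means mean Tm shift, scaled 0 neutral to 100 positive control, at about 1.3% or above, every replicate too, limit read from the data; inconclusive means no clear call, values can overlap the other calls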
A number is an active result; n = inactive; u = inconclusive; x = not tested or not shown.

SMILES	SMARCA2 act	MITF act	AF4-AF9 inh	esBAF inh	Wnt act	FGF22 binding
COc1ccc(NC(=O)N(C)C[C@@H]2OCCCC[C@H](C)Oc3ccc(NC(=O)Nc4c(C)noc4C)cc3C(=O)N([C@H](C)CO)C[C@@H]2C)cc1	x	x	n	n	x	n
COc1ccc2c3c(n(C)c2c1)[C@H](CO)N(C(=O)c1ccccc1)CC31CN(Cc2ccccc2OC)C1	x	x	45	x	x	n
C[C@H](CO)N1C[C@H](C)[C@H](CN(C)C(=O)c2ccccn2)Oc2ncc(C3=CCCCC3)cc2C1=O	x	x	n	n	x	n
Cc1ccc(C(=O)NCC#N)cc1	n	n	n	x	n	n
CCOC(=O)c1sc(=NC(=O)c2ccc(C)cc2)n(C)c1C	n	n	n	x	31	n
CN(C)C(=O)[C@H]1[C@H](CO)[C@H]2Cn3c(ccc(-c4ccccc4F)c3=O)[C@@H]1N2C(=O)c1cccnc1	x	x	n	n	x	n
Cn1c2ccccc2c2ncn(CCCN3CCOCC3)c(=O)c21	n	n	x	x	x	x
CCCNC(=O)Nc1ccc2c(c1)C(=O)N(C)C[C@H](OC)[C@@H](C)CN(C(=O)C1CC1)[C@@H](C)CO2	x	x	n	n	x	n
CCOc1ncccc1C(=O)N1CCN(c2ccc(C(F)(F)F)cn2)CC1	n	n	n	x	n	n
Cn1c(-c2ccccc2F)cc2onc(-c3ccccc3)c2c1=O	n	n	n	n	n	n
COC(=O)c1ccc(C(=O)N=c2sccn2C)cc1	n	83	n	60	n	n
CC(C)CC#Cc1cnc2c(c1)C(=O)N([C@H](C)CO)C[C@@H](C)[C@H](CN(C)C(=O)Cc1cccnc1)O2	x	x	n	n	x	n
CCCCCCCNC(=O)C1(CC2CC(c3ccccc3)=NO2)CCN(C(=O)OC(C)(C)C)CC1 (stereo not drawn)	n	n	n	62	n	n
CCCCc1nnc(NC(=O)c2oc3ccc(OC)cc3c2C)s1	n	n	n	n	n	n
C[C@@H]1CN([C@H](C)CO)C(=O)c2cc(N(C)C)ccc2O[C@H]1CN(C)Cc1ccc(Cl)c(Cl)c1	x	x	28.4	n	x	n
CCc1ccc2c(c1)C(c1ccncc1)=NNC(c1ccccc1)=N2	n	n	n	48.4	n	n
Cc1ccc(CNC(=O)C2CSC3(C)CCC(=O)N23)cc1 (stereo not drawn)	n	n	n	n	n	43
CCOC(=O)C1=C(Nc2ccccc2)OCC1=O	n	n	x	n	x	x
COc1ccc(NC(=O)Nc2cccc3c2O[C@@H](CN(C)C(=O)NC2CCCCC2)[C@H](C)CN([C@H](C)CO)C3=O)cc1	x	x	n	n	x	n
COc1cc(SC)ccc1C(=O)Nc1ccccc1	n	x	x	u	34	x
Cc1c(C(=O)/C=C/c2ccccc2F)c2cc(O)ccc2n1C	n	x	n	57	n	n
O=C(CSc1nc2[nH]ncc2c(=O)n1-c1ccccc1Cl)N1CCCC1	n	n	n	x	n	n
C=CCn1cccc(C(=O)Nc2ccc(OC)c(Cl)c2)c1=O	x	n	x	56.2	x	x
c1ccc(-c2nnc(SCCC3OCCCO3)o2)cc1	n	n	x	x	48	x
N#C[C@@H]1[C@@H](c2ccc(C#CC3CCCC3)cc2)[C@@H](CO)N1C(=O)Cc1ccccn1	x	x	n	x	x	x
SMILES	SMARCA2 act	MITF act	AF4-AF9 inh	esBAF inh	Wnt act	FGF22 binding
COc1cc2cc(/C=C/C(=O)c3ccco3)c(Cl)nc2cc1OC	n	n	x	n	n	x
CC/C(=C\c1ccc(N(C)C)cc1)c1ccncc1	n	n	28	x	n	n
COc1ccc(CC(=O)NNC(=O)CCc2ccccc2)cc1OC	n	n	n	x	n	43
COc1cccc(/C=N/Nc2c(Cl)cncc2Cl)c1O	n	112.6	n	u	n	n
Cc1ccc(CSc2nnc(-c3ccccn3)n2N)cc1	n	x	n	x	n	n
COc1ccc(-c2cn3c(C)c(C(=O)NC(C)C)sc3n2)cc1	n	n	x	n	n	x
CCc1nnc(NS(=O)(=O)c2ccc(N/C=C\C(=O)c3cccc(OC)c3)cc2)s1	7.9	n	n	x	n	n
CCOc1ccc(OCCN2CCCCC2)cc1	n	n	x	n	x	x
CCC(C)NC(=O)c1ccc2c(Cl)c3c(nc2c1)CCC3 (stereo not drawn)	n	n	n	53.3	42.3	n
Oc1cc(NCc2cccnc2)ccc1-c1nc2ccccc2o1	n	x	x	77.6	86.1	x
COc1ccc(S(=O)(=O)N(C)C[C@H]2Oc3ccc(NS(=O)(=O)c4ccccc4)cc3C(=O)N([C@@H](C)CO)C[C@H]2C)cc1	x	x	x	n	x	n
NC(=O)c1oc2ccccc2c1NC(=O)c1ccc(F)cc1	n	x	n	n	n	n
C[C@H](CO)N1C[C@H](C)[C@@H](CN(C)C(=O)Nc2ccc3c(c2)OCO3)OCCCC[C@H](C)Oc2ccc(NC(=O)c3ccncc3)cc2C1=O	x	x	n	54	x	n
COc1cccc(NC(=O)c2csc3c2CCCC3)c1	n	95	n	69	46	n
COc1cccc(S(=O)(=O)Nc2ccc3c(c2)OC[C@H](C)NC[C@@H](C)[C@H](OC)CN(C)C3=O)c1	x	x	n	n	x	n
CO[C@@H]1CN(C)C(=O)c2cc(NS(=O)(=O)c3ccccc3Cl)ccc2OC[C@@H](C)NC[C@@H]1C	x	x	n	n	x	n
Cc1cc(-c2nc3ccccc3c(=O)o2)ccc1[N+](=O)[O-]	n	n	n	n	39	n
Cc1ccccc1OCc1nc2ccccc2n1C	n	n	n	u	n	n
CCCCNC(=O)c1cccc(NC(=O)C(=O)c2ccccc2NC(C)=O)c1	n	n	n	n	n	n
COc1cc(/C=C/c2ccc3cccc(O)c3n2)cc(OC)c1OC	n	n	n	n	65	n
CN(C)CCCN(C(=O)/C=C/c1cccs1)c1nc2ccc(F)cc2s1	n	n	n	n	u	n
CCNC(=O)[C@@H]1[C@@H](CO)[C@@H]2Cn3c(ccc(-c4ccncc4)c3=O)[C@H]1N2Cc1ccccc1	x	x	n	n	x	n
C[C@H]1CCCCO[C@H](CN(C)S(=O)(=O)c2cccs2)[C@@H](C)CN([C@@H](C)CO)C(=O)c2cc(NS(=O)(=O)c3cccs3)ccc2O1	x	x	n	n	x	n
CCNC(=O)O/N=C(\C)c1sc(-c2ccc(Cl)cc2)nc1C	n	x	x	43	n	x
C=C(C)C1CC=C(C)/C(=N/NC(=O)c2cccs2)C1 (stereo not drawn)	n	98	x	43	n	x
SMILES	SMARCA2 act	MITF act	AF4-AF9 inh	esBAF inh	Wnt act	FGF22 binding
O=C(c1cc(S(=O)(=O)N2CCOCC2)c(Cl)cc1Cl)N1CCN(S(=O)(=O)c2cccc(F)c2)CC1	n	n	n	n	n	43
O=C(Nc1ccc(Cl)c(Cl)c1)N[C@H]1CC[C@@H](CCNC(=O)c2ccc(F)cc2)O[C@H]1CO	x	x	n	n	x	n
COc1nc(-c2ccccc2)ccc1-c1noc(-c2ccccc2)n1	n	n	x	43.7	n	x
C[C@H](CO)N1C[C@H](C)[C@@H](CN(C)Cc2ccc(Oc3ccccc3)cc2)Oc2ccc(N(C)C)cc2C1=O	x	x	37	n	x	n
COc1ccc2c3c([nH]c2c1)[C@@H](CO)N(S(C)(=O)=O)CC31CN(C(=O)Nc2ccccc2)C1	x	x	n	x	x	n
Cc1noc(C)c1S(=O)(=O)Nc1cccc2c1O[C@@H](CN(C)C(=O)Nc1ccccc1)[C@@H](C)CN([C@H](C)CO)C2=O	x	x	n	n	x	n

Source: PubChem
